According to PubChem BioAssay (NCATS):
Several values for one entry are separate records, joined by “and”; a condition that tells them apart may be missing. Equal values may be shown once. Results filed as inconclusive are left out. A call without a number means that no potency is given here. More than one record can exist for a structure, and the calls need not agree. Activity calls are given as the source filed them. The call rests on the fitted dose curve; in most records, active means well fitted inhibition curve with a large enough effect; inconclusive means small, poorly fitted or top-dose-only effect; inactive means flat fitted curve, though single readings scatter.

Columns and labels:
[1] = qHTS profiling for inhibitors of Plasmodium falciparum proliferation (AID 504749); on all read-outs here: nearly all actives have a fitted effect of over 60% in size; conditions: P. falciparum in erythrocytes, SYBR Green DNA, 72 h; for activity, negative = inhibition: at 28.7 µM (top of the series)
Procedure, shortened: (§1)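 Quantitative HTS: compounds pinned into medium, infected erythrocytes added (0.3% parasitemia, 2.5% hematocrit), 72 h culture at 37 C under 5% CO2. Saponin/Triton lysis with SYBR Green I, overnight RT, then fluorescence read.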

[2] = system: 3D7; assay: as above; conditions: P. falciparum in erythrocytes, SYBR Green DNA, 72 h; series mostly up to 28.7 µM
Procedure, shortened: as §1

[3] = system: 7G8; assay: as above; conditions: P. falciparum in erythrocytes, SYBR Green DNA, 72 h; series mostly up to 28.7 µM
Procedure, shortened: as §1

[4] = system: AA1029; assay: as above; conditions: P. falciparum in erythrocytes, SYBR Green DNA, 72 h; series mostly up to 28.7 µM
Procedure, shortened: as §1

[5] = system: AS120; assay: as above; conditions: P. falciparum in erythrocytes, SYBR Green DNA, 72 h; series mostly up to 28.7 µM
Procedure, shortened: as §1

[6] = system: ATS189; assay: as above; conditions: P. falciparum in erythrocytes, SYBR Green DNA, 72 h; series mostly up to 28.7 µM
Procedure, shortened: as §1

[7] = system: ATS95; assay: as above; conditions: P. falciparum in erythrocytes, SYBR Green DNA, 72 h; series mostly up to 28.7 µM
Procedure, shortened: as §1

[8] = system: C2A; assay: as above; conditions: P. falciparum in erythrocytes, SYBR Green DNA, 72 h; series mostly up to 28.7 µM
Procedure, shortened: as §1

[9] = system: CP185; assay: as above; conditions: P. falciparum in erythrocytes, SYBR Green DNA, 72 h; series mostly up to 28.7 µM
Procedure, shortened: as §1

[10] = system: CP191; assay: as above; conditions: P. falciparum in erythrocytes, SYBR Green DNA, 72 h; series mostly up to 28.7 µM
Procedure, shortened: as §1
Potency means the concentration at half of the fitted maximal effect.

Row | Compound | activity, negative = inhibition ([1]; parasite line A) | activity, negative = inhibition ([1]; parasite line B) | Potency [2] | Potency [3] | Potency [4] | Potency [5] | Potency [6] | Potency [7] | Potency [8] | Potency [9] | Potency [10] | Potency ([1]; parasite line A) | Potency ([1]; parasite line B)
1 | ClC=C(Cl)Cl | 6.3% (inactive) | 0.959% (inactive) | inactive | inactive | inactive | inactive | inactive | inactive | inactive | inactive | inactive | – | –
2 | CC(Cc1ccccc1)NC=O (stereo not given) | 1.78% (inactive) | 3.72% (inactive) | inactive | inactive | inactive | inactive | inactive | inactive | inactive | inactive | inactive | – | –
3 | CCCCCl | 1.32% (inactive) | 10.6% (inactive) | inactive | inactive | inactive | inactive | inactive | inactive | inactive | inactive | inactive | – | –
4 | COc1ccc2c(c1OC)C(=O)OC2C1c2cc3c(cc2CCN1C)OCO3 (stereo not given) | 9.94% (inactive) | 3.46% (inactive) | inactive | inactive | inactive | inactive | inactive | inactive | inactive | inactive | inactive | – | –
5 | C=CCN=C=S | -3.28% (inactive) | 7.56% (inactive) | inactive | inactive | inactive | inactive | inactive | inactive | inactive | inactive | inactive | – | –
6 | O=[N+]([O-])c1cc(I)c(O)c(I)c1 | -8.29% (inactive) | -20.5% (inactive) | inactive | inactive | inactive | inactive | inactive | inactive | inactive | inactive | inactive | – | –
7 | CC(=O)OO | 5.76% (inactive) | 13% (inactive) | inactive | inactive | inactive | inactive | inactive | inactive | inactive | inactive | inactive | – | –
8 | ClC1C(Cl)C(Cl)C(Cl)C(Cl)C1Cl (stereo not given) | 10.1% (inactive) | 13.2% (inactive) | inactive | inactive | inactive | inactive | inactive | inactive | inactive | inactive | inactive | – | –
9 | CC[N+](C)(CC)CCOC(=O)C(O)(c1ccccc1)c1ccccc1 | 5.27% (inactive) | 8.78% (inactive) | inactive | inactive | inactive | inactive | inactive | inactive | inactive | inactive | inactive | – | –
10 | CCC1C(C)=NN=C(c2ccc(OC)c(OC)c2)c2cc(OC)c(OC)cc21 (stereo not given) | 12.9% (inactive) | 13.3% (inactive) | inactive | 14.1 µM (active) | inactive | inactive | inactive | inactive | inactive | inactive | inactive | – | –
11 | CCOc1ccc2c3c1O[C@H]1[C@@H](O)C=C[C@H]4[C@@H](C2)N(C)CC[C@@]341 | 0.925% (inactive) | -4.11% (inactive) | inactive | inactive | inactive | inactive | inactive | inactive | inactive | inactive | inactive | – | –
12 | C[CH2][Hg][S]c1ccccc1C(=O)O | – | – | 1.78 µM (active) | 1.12 µM (active) | 3.16 µM (active) | 3.16 µM (active) | 3.55 µM (active) | 2 µM (active) | 3.98 µM (active) | 2 µM (active) | 3.55 µM (active) | 2.82 µM (active) | 3.16 µM (active)
13 | CC(C)(C)c1cc(O)ccc1O | -22.4% (inactive) | – | 2.24 µM (active) | 3.16 µM (active) and 2.82 µM (active) | 8.91 µM (active) and inactive | 8.91 µM (active) | 10 µM (active) | 7.94 µM (active) | 4.47 µM (active) | 11.2 µM (active) and inactive | 11.2 µM (active) | 7.94 µM (active) | 8.91 µM (active)
14 | CN1C2CCC1CC(OC(c1ccccc1)c1ccc(Cl)cc1)C2 (stereo not given) | – | – | 12.6 µM (active) | 4.47 µM (active) | 11.2 µM (active) | 11.2 µM (active) | 10 µM (active) | 8.91 µM (active) | 11.2 µM (active) | 12.6 µM (active) | 4.47 µM (active) | 5.01 µM (active) | 7.08 µM (active)
15 | C[C@]12CCC(=O)C[C@@H]1CC[C@@H]1[C@@H]2CC[C@]2(C)[C@@H](O)CC[C@@H]12 | -12.4% (inactive) | 4.65% (inactive) | inactive | inactive | inactive | inactive | inactive | inactive | inactive | inactive | inactive | – | –
16 | S=C=S | 2.86% (inactive) | 20.2% (inactive) | inactive | inactive | inactive | inactive | inactive | inactive | inactive | inactive | inactive | – | –
17 | O=C(O)C(Cl)(Cl)Cl | 7.18% (inactive) | 2% (inactive) | inactive | inactive | inactive | inactive | inactive | inactive | inactive | inactive | inactive | – | –
18 | O=C(CS(=O)C(c1ccccc1)c1ccccc1)NO (stereo not given) | -13.7% (inactive) | 0.0253% (inactive) | inactive | inactive | inactive | inactive | inactive | inactive | inactive | inactive | inactive | – | –
19 | c1csc(C2(N3CCCCC3)CCCCC2)c1 | -2.88% (inactive) | 1.73% (inactive) | inactive | inactive | inactive | inactive | inactive | inactive | inactive | inactive | inactive | – | –
